POLB inh: DNA polymerase beta (human) inhibition | Potency, µM (highest dose often 114 µM), without a hit: at the top dose activity change, negative = inhibition, hits mostly inhibitors | actives 1.3% (n = 340,000) | AID 485314 | Pol beta primer extension/strand displacement, fluorescence kinetic | P06746; also: potency is read from the fitted curve at half-maximal effect; % is scaled to controls: 0 for no effect and ±100 for the full control effect
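Values derive from four-parameter Hill fits of normalized kinetic data: reads at 0 and 10 min following addition of 50 nM substrate to 10 nM Pol beta preincubated 15 min with compound.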
POLK inh: DNA polymerase kappa (human) inhibition; purified Pol kappa, fluorescent DNA synthesis assay, 10 min; Potency, µM (series often up to 107 µM), for inactives: at the top dose activity, negative = inhibition, hits mostly inhibitors; actives 0.53% (n = 400,000); also: potency is read from the fitted curve at half-maximal effect; % is scaled to controls: 0 for no effect and ±100 for the full control effect
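50 nM final substrate added after 15 min RT preincubation of 10 nM Pol kappa with compound; fluorescence read at 0 and 10 min.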
Pol eta inh: inhibitors of human DNA polymerase eta; actives 1.2% (n = 390,000); Q9Y253; Potency, µM (series often up to 114 µM), inactives show at the top dose activity change, negative = inhibition, actives largely listed as inhibitors; recombinant Pol eta, fluorescent DNA replication assay; AID 588591; also: potency is read from the fitted curve at half-maximal effect; % is scaled to controls: 0 for no effect and ±100 for the full control effect
Target sequence (Q9Y253 whole entry, looked up): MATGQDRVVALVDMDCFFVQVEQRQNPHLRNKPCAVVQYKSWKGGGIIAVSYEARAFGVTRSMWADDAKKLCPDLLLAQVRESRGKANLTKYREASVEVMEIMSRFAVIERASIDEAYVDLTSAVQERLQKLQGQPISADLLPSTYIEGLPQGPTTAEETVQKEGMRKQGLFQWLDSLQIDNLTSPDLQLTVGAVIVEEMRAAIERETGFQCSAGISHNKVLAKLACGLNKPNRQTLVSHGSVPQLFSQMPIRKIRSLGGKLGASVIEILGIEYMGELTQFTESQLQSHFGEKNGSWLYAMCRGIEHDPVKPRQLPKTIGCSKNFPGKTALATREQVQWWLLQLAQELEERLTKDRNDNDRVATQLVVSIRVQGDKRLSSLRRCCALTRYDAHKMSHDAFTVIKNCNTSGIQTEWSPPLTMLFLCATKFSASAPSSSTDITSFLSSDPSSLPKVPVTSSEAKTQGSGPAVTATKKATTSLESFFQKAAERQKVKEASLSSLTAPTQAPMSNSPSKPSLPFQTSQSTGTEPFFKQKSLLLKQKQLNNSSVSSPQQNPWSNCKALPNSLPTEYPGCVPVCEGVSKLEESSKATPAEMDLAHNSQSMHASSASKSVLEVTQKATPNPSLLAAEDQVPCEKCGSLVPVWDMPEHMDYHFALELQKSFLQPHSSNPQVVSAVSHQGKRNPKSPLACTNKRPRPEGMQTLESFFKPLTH
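Pol eta (10 nM) was preincubated with compounds for 15 min at room temperature, after which fluorescent replication substrate (50 nM final) was added to start the reaction. Fluorescence was read kinetically at 0 and 10 min.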
Pol iota inh: blocks human DNA polymerase iota activity; Q9UNA4; Pol iota fluorescent replication assay, 10 min; Potency, µM (series often up to 115 µM), for the others: at the highest dose activity, negative = inhibition, usual class: inhibitors; actives 1% (n = 390,000); also: potency is read from the fitted curve at half-maximal effect
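Pol iota at 10 nM preincubated 15 min with compounds at room temperature; reaction started with fluorescent substrate, 50 nM final. Fluorescence read kinetically at 0 and 10 min; buffer-only wells as negative control.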
PI5P4K alpha inh: inhibitors of human PI5P4K alpha; P48426; PI5P4Kalpha enzyme, ADP-Glo luminescence, 60 min; active compounds read low; max response, %; actives 1.2% (n = 330,000); active = max response of -50% or lower; inconclusive = between -30% and -50%; inactive = -30% or higher; also: value at the top dose of about 77 µM; % is scaled to controls: 0 for no effect and ±100 for the full control effect
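Compounds were pin-transferred onto PI5P4Kalpha and substrate in HEPES pH 7.4 buffer with EGTA, CHAPS and 5% DMSO. ATP (5 microM final) started the reaction, which ran 60 minutes at room temperature before ADP-Glo detection.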
WRN helicase inh: blocks human WRN helicase. Potency, µM (highest dose often 114 µM), inactives show top-dose activity change, negative = inhibition, most hits filed as inhibitors. AID 651768. actives 0.46% (n = 360,000). Q14191. WRN helicase unwinding, fluorescent forked duplex, kinetic; also: potency is read from the fitted curve at half-maximal effect; % is scaled to controls: 0 for no effect and ±100 for the full control effect; nearly all actives have a fitted effect of over 55% in size
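WRN at 20 nM final preincubated with compound 15 min at room temperature; reaction started with 100 nM fluorophore/quencher forked duplex oligonucleotide and 2 mM ATP final. Unwinding followed kinetically by red fluorescence (ex 525, em 598 nm).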
An asterisk follows results filed as active; [ ] = remark or other dose. In the library only some 2.8% were active in any assay of this set; here they are far more common. Unless noted, calls follow the shape of the dose curve; as a rule, active = well fitted curve in the direction sought with a large enough effect; inconclusive = small, poorly fitted or top-dose-only effect, or another doubt; inactive = no such curve, though single readings can be large; an effect the other way counts as inactive or inconclusive.

Screening Clc1nc(Cl)nc(-c2cn(-c3ccccc3)c3ccccc23)n1 returned POLB inh 20µM*, POLK inh 7%, Pol eta inh -9%, Pol iota inh -25%, PI5P4K alpha inh -12 and WRN helicase inh -2%.
`O=C(Nc1nnc(N2CCCCCC2)s1)Nc1cc(F)ccc1F` gave POLB inh 4%, POLK inh -15%, Pol eta inh -5% and Pol iota inh 9%.
For NC1=NC(=O)/C(=C\c2ccc(-c3ccccc3[N+](=O)[O-])o2)S1 the results were POLK inh inconclusive and Pol iota inh 20µM*.
`Cc1ccc(/C(=N/Nc2nc3ccccc3s2)C2=C(O)c3ccccc3C2=O)cc1` gave POLB inh 3%, POLK inh -3%, Pol eta inh inconclusive, Pol iota inh 164%, PI5P4K alpha inh -81* and WRN helicase inh -1%.
`CCC1C(=O)C(C)(C)C(=O)OC1c1ccc([N+](=O)[O-])cc1` (centres undefined) gave POLB inh 89µM*, POLK inh -2%, Pol eta inh -17%, Pol iota inh 46%, PI5P4K alpha inh 0 and WRN helicase inh 2%.
For Cc1cccc(Cc2c(C)nc3nc(SCC(=O)NCc4ccco4)nn3c2C)c1 the results were POLB inh inconclusive, POLK inh -5%, Pol eta inh 1%, Pol iota inh 40%, PI5P4K alpha inh 0 and WRN helicase inh -1%.
`COC(=O)N/N=C/c1ccc(-c2cccc(Cl)c2)o1` gave POLB inh 13%, POLK inh -7%, Pol eta inh -20%, Pol iota inh 189%, PI5P4K alpha inh 3 and WRN helicase inh -4%.
CCOC(=O)c1c(C)[nH]c(=S)c(C#N)c1-c1ccc(Cl)cc1 was read as POLB inh 2%, POLK inh -27%, Pol eta inh -21%, Pol iota inh 79µM*, PI5P4K alpha inh -16 and WRN helicase inh 4%.
For Cc1ccc2nc(COc3ccccc3NC(=O)c3ccc(F)cc3)cc(=O)n2c1 the results were POLB inh inconclusive, POLK inh -15%[60.1 µM], Pol eta inh -10% and Pol iota inh 89µM*.
Screening O=C1C[C@H](c2ccccc2)Oc2cc(O)cc(O)c21 returned POLK inh -3%[19.4 µM].
For Cc1ccc(-c2nnc3ccccc3c2C(=O)Nc2cccc(Cl)c2)cc1 the results were POLB inh -7%, POLK inh 5%, Pol eta inh 8% and Pol iota inh -18%.
Cc1ccc(Cl)cc1N1CCN(C(=O)c2cc(S(=O)(=O)N3CCCC3)cn2C)CC1 was read as POLB inh inconclusive, POLK inh -2%, Pol eta inh -28% and Pol iota inh 24%.
Screening O=C(O)c1cc(O)c2c(c1)[C@@H]([C@H]1c3cc(C(=O)O)cc(O)c3C(=O)c3c(O[C@@H]4O[C@H](CO)[C@@H](O)[C@H](O)[C@H]4O)cccc31)c1cccc(O[C@@H]3O[C@H](CO)[C@@H](O)[C@H](O)[C@H]3O)c1C2=O returned POLK inh 1.3µM*, Pol eta inh 0.79µM*, Pol iota inh -94%, PI5P4K alpha inh -111* and WRN helicase inh 3.2µM*.
`O=C(Nc1ccc2nc(-c3ccco3)c(-c3ccco3)nc2c1)N1CCCC1` gave POLK inh 32µM* and Pol iota inh 3.2µM*.
`CC1=NN(c2ccc(Cl)cc2)C(=O)C1` gave POLB inh 4%, POLK inh -13%, Pol eta inh -8%, Pol iota inh 2.5µM*, PI5P4K alpha inh -1 and WRN helicase inh 1%[11.6 µM].
Screening O=C(Nc1cccc(N=Cc2cc(Cl)cc(Br)c2O)c1)c1ccco1 returned POLB inh 7%, POLK inh -24%, Pol eta inh inconclusive, Pol iota inh 22%, PI5P4K alpha inh -55* and WRN helicase inh inconclusive.
CCOC(=O)c1c2c3c(c(Cl)ccc3[nH]c1=O)C(=O)c1ccccc1-2 was read as POLB inh inconclusive, POLK inh inconclusive, Pol eta inh 79µM*, Pol iota inh inconclusive, PI5P4K alpha inh -22 and WRN helicase inh -19%[11.6 µM].
`CCCNC(=O)c1ccc2c(=O)c(O)c(-c3ccc(C)cc3)[nH]c2c1` gave POLB inh 4%, POLK inh -5%, Pol eta inh 0%, Pol iota inh 21%, PI5P4K alpha inh 5 and WRN helicase inh -6%.
For CCOC(=O)C(CC)Sc1c(CC)cnc2c1c(=O)n(C)c(=O)n2C (centres undefined) the results were POLB inh -3%, POLK inh -6%[60.1 µM], Pol eta inh -16% and Pol iota inh -1%.
For CC(=O)Nc1ccc2nc(NC(=O)COc3ccccc3C)sc2c1 the results were POLB inh -27%, POLK inh -1%, Pol eta inh -17%, Pol iota inh 73%, PI5P4K alpha inh 8 and WRN helicase inh -6%.
For O=c1c(-c2ccc(O)cc2O)coc2cc(O)cc(O)c12 the results were POLB inh 32µM*, POLK inh inconclusive, Pol eta inh inconclusive, Pol iota inh inconclusive, PI5P4K alpha inh -8 and WRN helicase inh 1%[11.6 µM].
Cc1ccc(C(=O)NCCN(C)C)c(C)c1 was read as POLB inh -22%, POLK inh 5%, Pol eta inh -11%, Pol iota inh 3%, PI5P4K alpha inh 0 and WRN helicase inh 4%.
COc1ccc(N2CCc3c(C)nc4c(OC)cc(OC)cc4c32)cc1 was read as POLB inh 40µM*, POLK inh -2%, Pol eta inh -3%, Pol iota inh 25%, PI5P4K alpha inh 0 and WRN helicase inh 14%[11.6 µM].
O=C(c1cccc([N+](=O)[O-])c1)N1c2nc(-c3ccco3)nn2C2(CCCCC2)[C@@H]2CCCC[C@@H]21 was read as POLB inh 7%, POLK inh -4%, Pol eta inh -5% and Pol iota inh 24%.
CC1=NN(c2ccccc2)C(=O)C1 was read as POLB inh 44%, POLK inh -8%, Pol eta inh -4%, Pol iota inh inconclusive, PI5P4K alpha inh 1 and WRN helicase inh 9%.
For O=C(NCCc1ccccc1)c1ccc(Cn2c(SCc3ccccc3F)nc3cccnc32)cc1 the results were POLB inh 3%, POLK inh -23%, Pol eta inh -15% and Pol iota inh 12%.

Bioassay records from PubChem.
